Measurements from PubChem BioAssay AID1159580 (chemical genetic matrix, 2015).
Several values for one entry are separate records, joined by “and”; a condition that tells them apart may be missing. Equal entries are not always repeated. Screen size: about 5,500 compounds; about 2,000 (36%) were called active. Not shown: some 18% with an inconclusive outcome. Cut-off read from the data, not from the text of the source: active = normalized growth mostly below about 0.91 (no sharp cut-off); inconclusive = no clear call, values can overlap the other calls; inactive = mostly above about 0.92. The list shows a part of the results.

Test: chemical genetic growth profiling, strain panel (AID 1159580);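 note: tested at 20 µM; growth read once vehicle control cultures reached saturation at 30 °C; 1 = growth at the plate median or of vehicle wells; lower values mean less growth of the strain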
Conditions: S. cerevisiae deletion strains, growth OD

Measured: normalized growth

CC1(C)C(=O)[C@@H]2C[C@@]3(O)C4=CC(=O)O[C@@H](c5ccoc5)[C@]4(C)CCC3[C@@](C)(C2=O)[C@H]1CC(=O)O (stereo partly specified)
inactive: locus YAL021C, strain ccr4, active compounds read low 0.988 | locus YAL026C, strain drs2, active compounds read low 1.02 | locus YAL030W, strain snc1, active compounds read low 0.997 | locus YBL061C, strain skt5, active compounds read low 1.01 | locus YBR009C, strain hhf1, active compounds read low 1 | locus YBR021W, strain FUR4, active compounds read low 1 | locus YBR023C, strain chs3, active compounds read low 1.01 | locus YBR171W, strain sec66, active compounds read low 1.01 | locus YBR229C, strain ROT2, active compounds read low 1.01 | locus YBR231C, strain swc5, active compounds read low 1.01 | locus YBR279W, strain paf1, active compounds read low 1.01 | locus YCL011C, strain gbp2, active compounds read low 1.02 | locus YCL016C, strain dcc1, active compounds read low 1.01 | locus YCL029C, strain bik1, active compounds read low 0.995 | locus YCL061C, strain MRC1, active compounds read low 1 | locus YCL069W, strain vba3, active compounds read low 1.01 | locus YCR088W, strain abp1, active compounds read low 1 | locus YDL005C, strain med2, active compounds read low 0.996 | locus YDL035C, strain GPR1, active compounds read low 1.03 | locus YDL040C, strain nat1, active compounds read low 0.991 | locus YDL074C, strain BRE1, active compounds read low 1.02 | locus YDL101C, strain DUN1, active compounds read low 1.01 | locus YDL185W, strain tfp1, active compounds read low 0.995 | locus YDL192W, strain arf1, active compounds read low 1 | locus YDR001C, strain nth1, active compounds read low 1.01 | locus YDR069C, strain doa4, active compounds read low 1.02 | locus YDR101C, strain arx1, active compounds read low 0.993 | locus YDR137W, strain rgp1, active compounds read low 1.04 | locus YDR150W, strain NUM1, active compounds read low 1.01 | locus YDR159W, strain sac3, active compounds read low 1.01 | locus YDR162C, strain NBP2, active compounds read low 1.03 | locus YDR195W, strain ref2 0.972 | locus YDR297W, strain sur2, active compounds read low 1.01 | locus YDR318W, strain mcm21, active compounds read low 0.996 | locus YDR334W, strain swr1, active compounds read low 1.01 | locus YDR335W, strain msn5, active compounds read low 1.01 | locus YDR388W, active compounds read low 0.967 | locus YDR392W, strain spt3, active compounds read low 1.01 | locus YDR502C, strain sam2, active compounds read low 0.991 | locus YEL003W, strain gim4, active compounds read low 1.03 | locus YEL037C, strain rad23, active compounds read low 1.01 | locus YEL061C, strain CIN8 (second series), active compounds read low 1.02 | locus YEL061C, strain CIN8, active compounds read low 1 | locus YER015W, strain faa2, active compounds read low 1 | locus YER016W, strain bim1, active compounds read low 1 | locus YER110C, active compounds read low 0.984 | locus YER111C, strain swi4, active compounds read low 1.01 | locus YER155C, strain BEM2 (second series), active compounds read low 1.02 | locus YER155C, strain BEM2, active compounds read low 1 | locus YER167W, strain BCK2, active compounds read low 1 | locus YFR010W, strain ubp6, active compounds read low 1.01 | locus YGL078C, strain dbp3, active compounds read low 0.996 | locus YGL086W, strain mad1, active compounds read low 1.01 | locus YGL167C, strain pmr1, active compounds read low 1 | locus YGL173C, strain kem1, active compounds read low 1.01 | locus YGL227W, strain vid30, active compounds read low 0.998 | locus YGL240W, strain doc1, active compounds read low 1.01 | locus YGL248W, strain PDE1, active compounds read low 1 | locus YGL253W, strain hxk2, active compounds read low 1.01 | locus YGR135W, strain pre9, active compounds read low 0.997 | locus YGR252W, strain gcn5, active compounds read low 1 | locus YHR013C, strain ard1, active compounds read low 1.02 | locus YHR027C, strain rpn1, active compounds read low 0.993 | locus YHR030C, strain SLT2, active compounds read low 0.98 | locus YHR079C, strain IRE1 (second series), active compounds read low 0.996 | locus YHR079C, strain IRE1, active compounds read low 0.956 | locus YHR094C, strain hxt1, active compounds read low 0.981 | locus YHR129C, strain ARP1, active compounds read low 1 | locus YHR142W, strain chs7, active compounds read low 1.02 | locus YHR200W, strain rpn10, active compounds read low 0.988 | locus YIL066C, strain RNR3, active compounds read low 1 | locus YIL073C, strain SPO22, active compounds read low 1.05 | locus YIL125W, strain kgd1, active compounds read low 0.994 | locus YIR030C, strain dcg1, active compounds read low 0.993 | locus YJL092W, strain hpr5, active compounds read low 1.01 | locus YJL095W, strain BCK1 (second series), active compounds read low 1 | locus YJL095W, strain BCK1, active compounds read low 1.02 and 0.973 | locus YJL115W, strain asf1, active compounds read low 1.02 | locus YJL129C, strain trk1, active compounds read low 0.998 | locus YJL134W, strain LCB3, active compounds read low 1 | locus YJL154C, strain vps35, active compounds read low 1 | locus YJL164C, strain tpk1, active compounds read low 1.01 | locus YJL166W, strain qcr8, active compounds read low 1.02 | locus YJL168C, strain set2, active compounds read low 0.994 | locus YJL187C, strain SWE1 (second series), active compounds read low 1.01 | locus YJL187C, strain SWE1, active compounds read low 1.03
